# System: Wnt5a (protein binding on small-molecule microarray)
# Assay: Wnt5a binders on small-molecule microarray, primary screen, biophysical, 635/667 nm fluorescence (AID 1142);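 also: fluorescence read at 667 nm with signal to noise per printed feature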
# Conditions: 635 nm fluorescence, higher = more signal
row,SMILES,composite z-score
1,O=C1O[C@@H](c2ccccc2)[C@@H](c2ccccc2)N2[C@@H](c3ccccc3OCCO)[C@]3(C(=O)Nc4ccccc43)[C@@H](C(=O)NC[C@H](O)c3ccccc3)[C@H]12,-0.123
2,COCCOC(=O)N1C(=O)[C@@]2(c3cc(C#CC4=CCCCC4)ccc31)[C@H](c1ccccc1OCCO)N1[C@H](c3ccccc3)[C@H](c3ccccc3)OC(=O)[C@H]1[C@@H]2C(=O)N1CCc2cc(OC)c(OC)cc2C1,0.316
3,Cc1ccc(S[C@]2(C(=O)NC3CC3)CC(=O)N(Cc3ccccc3Cl)[C@@H]2c2ccc(CO)cc2I)cc1,1.3
4,CC(C)CN1C(=O)[C@@]2(Cc3ccccc31)c1ccccc1C(=O)N(Cc1ccccc1C(F)(F)F)[C@H]2c1ccc(CO)cc1,-0.331
5,CCCN1C(=O)[C@]2(Cc3ccccc3)N=C(c3ccc(OCCCO)cc3)O[C@@H]2c2ccccc21,1.19
6,C[C@]1(C(=O)NC2CC2)c2ccccc2C(=O)N(Cc2ccc(OC(F)(F)F)cc2)[C@H]1c1ccc(CO)cc1,-0.0135
7,NC(=O)NCC#Cc1ccc2c(c1)[C@]1(C(=O)N2)[C@H](C(=O)O)[C@H]2C(=O)O[C@H](c3ccccc3)[C@H](c3ccccc3)N2[C@@H]1c1ccccc1OCCO,0.697
8,Cc1ccc(S[C@]2(C(=O)NCCN3CCOCC3)CC(=O)N(Cc3ccccc3C(F)(F)F)[C@@H]2c2ccc(CO)cc2I)cc1,0.0381
9,Cc1ccc(S[C@]2(C(=O)NCc3ccccc3)CC(=O)N(C(C)C)[C@@H]2c2ccc(CO)cc2I)cc1,0.292
10,NC(=O)NCC#Cc1ccc2c(c1)[C@]1(C(=O)N2)[C@H](C(=O)Nc2nc3ccccc3s2)[C@H]2C(=O)O[C@H](c3ccccc3)[C@H](c3ccccc3)N2[C@@H]1c1ccc(O)cc1,0.236

# — PubChem BioAssay
